Experimental data from PubChem BioAssay AID1159580 (chemical genetic matrix, 2015).
The campaign covered roughly 5,500 compounds. About 2,000 (36%) were called active. Another 18% or so got no clear call; they are omitted. No stated cut-off is given here; in the data, active means normalized growth mostly below about 0.91 (no sharp cut-off); inconclusive means no clear call, values can overlap the other calls; inactive means mostly above about 0.92. The list shows a part of the results.

Assay: chemical genetic growth profiling, strain panel (AID 1159580);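 further: tested at 20 µM; growth read once vehicle control cultures reached saturation at 30 °C; 1 = growth at the plate median or of vehicle wells; lower values mean less growth of the strain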
Settings: growth OD

Measured: normalized growth

CCCCC1=NC2(CCCC2)C(=O)N1Cc1ccc(-c2ccccc2-c2nn[nH]n2)cc1
inactive: S. cerevisiae deletion strains, locus YKL009W, strain mrt4, hits give low values 0.952 | S. cerevisiae deletion strains, locus YKL068W, hits give low values 0.98 | S. cerevisiae deletion strains, locus YKL085W, strain MDH1 (second series), hits give low values 0.986 | S. cerevisiae deletion strains, locus YKL085W, strain MDH1, hits give low values 0.986 | S. cerevisiae deletion strains, locus YKL160W, strain elf1, hits give low values 1.01 | S. cerevisiae deletion strains, locus YKL190W, strain CNB1, hits give low values 0.986 | S. cerevisiae deletion strains, locus YKR001C, strain vps1, hits give low values 0.996 | S. cerevisiae deletion strains, locus YKR026C, strain gcn3, hits give low values 1.01 | S. cerevisiae deletion strains, locus YKR091W, strain srl3, hits give low values 1.02 | S. cerevisiae deletion strains, locus YLL001W, strain dnm1, hits give low values 1.01 | S. cerevisiae deletion strains, locus YLL026W, hits give low values 1.02 | S. cerevisiae deletion strains, locus YLL041C, strain sdh2, hits give low values 1.01 | S. cerevisiae deletion strains, locus YLR027C, strain aat2, hits give low values 0.999 | S. cerevisiae deletion strains, locus YLR039C, strain RIC1, hits give low values 0.969 | S. cerevisiae deletion strains, locus YLR058C, strain SHM2, hits give low values 0.964 | S. cerevisiae deletion strains, locus YLR102C, strain apc9, hits give low values 0.981 | S. cerevisiae deletion strains, locus YLR113W, strain HOG1, hits give low values 1.02 | S. cerevisiae deletion strains, locus YLR221C, strain rsa3, hits give low values 1.01 | S. cerevisiae deletion strains, locus YLR258W, strain gsy2, hits give low values 1.02 | S. cerevisiae deletion strains, locus YLR262C, strain YPT6 (second series), hits give low values 1.04 | S. cerevisiae deletion strains, locus YLR262C, strain YPT6, hits give low values 0.947 | S. cerevisiae deletion strains, locus YLR268W, strain sec22, hits give low values 1.09 | S. cerevisiae deletion strains, locus YLR320W, strain mms22, hits give low values 1.02 | S. cerevisiae deletion strains, locus YLR330W, strain CHS5, hits give low values 0.987 | S. cerevisiae deletion strains, locus YLR342W, strain FKS1 (second series), hits give low values 0.96 | S. cerevisiae deletion strains, locus YLR342W, strain FKS1, hits give low values 1.02 | S. cerevisiae deletion strains, locus YLR357W, strain rsc2, hits give low values 1.01 | S. cerevisiae deletion strains, locus YLR370C, strain arc18, hits give low values 1.01 | S. cerevisiae deletion strains, locus YLR371W, strain rom2, hits give low values 0.972 | S. cerevisiae deletion strains, locus YLR384C, strain iki3, hits give low values 1 | S. cerevisiae deletion strains, locus YLR418C, strain cdc73, hits give low values 0.993 | S. cerevisiae deletion strains, locus YML016C, strain PPZ1, hits give low values 0.984 | S. cerevisiae deletion strains, locus YML032C, strain rad52, hits give low values 1.02 | S. cerevisiae deletion strains, locus YML120C, strain ndi1, hits give low values 0.997 | S. cerevisiae deletion strains, locus YML124C, strain tub3, hits give low values 0.977 | S. cerevisiae deletion strains, locus YMR058W, strain fet3, hits give low values 1 | S. cerevisiae deletion strains, locus YMR078C, strain ctf18, hits give low values 0.991 | S. cerevisiae deletion strains, locus YMR125W, strain sto1, hits give low values 1.01 | S. cerevisiae deletion strains, locus YMR129W, hits give low values 1.01 | S. cerevisiae deletion strains, locus YMR205C, strain PFK2, hits give low values 1.03 | S. cerevisiae deletion strains, locus YMR223W, strain ubp8, hits give low values 0.957 | S. cerevisiae deletion strains, locus YMR231W, strain pep5, hits give low values 1.02 | S. cerevisiae deletion strains, locus YMR263W, strain SAP30, hits give low values 0.998 | S. cerevisiae deletion strains, locus YMR307W, strain GAS1, hits give low values 0.964 | S. cerevisiae deletion strains, locus YNL067W, strain RPL9B, hits give low values 1.04 | S. cerevisiae deletion strains, locus YNL071W, strain lat1, hits give low values 1 | S. cerevisiae deletion strains, locus YNL128W, strain TEP1, hits give low values 0.968 | S. cerevisiae deletion strains, locus YNL153C, strain GIM3, hits give low values 1.03 | S. cerevisiae deletion strains, locus YNL183C, strain NPR1, hits give low values 0.966 | S. cerevisiae deletion strains, locus YNL209W, strain ssb2, hits give low values 1.01 | S. cerevisiae deletion strains, locus YNL233W, strain BNI4, hits give low values 1.04 | S. cerevisiae deletion strains, locus YNL248C, strain rpa49, hits give low values 1.04 | S. cerevisiae deletion strains, locus YNL250W, strain rad50, hits give low values 0.978 | S. cerevisiae deletion strains, locus YNL271C, strain bni1, hits give low values 1 | S. cerevisiae deletion strains, locus YNL298W, strain CLA4, hits give low values 0.971 | S. cerevisiae deletion strains, locus YNL307C, strain MCK1, hits give low values 0.99 | S. cerevisiae deletion strains, locus YNL322C, strain KRE1 (second series), hits give low values 1.03 | S. cerevisiae deletion strains, locus YNL322C, strain KRE1, hits give low values 0.986 | S. cerevisiae deletion strains, locus YNR049C, strain mso1, hits give low values 1 | S. cerevisiae deletion strains, locus YNR052C, strain pop2, hits give low values 0.999 | S. cerevisiae deletion strains, locus YOL006C, strain TOP1, hits give low values 1.1 | S. cerevisiae deletion strains, locus YOL012C, strain htz1 0.917 | S. cerevisiae deletion strains, locus YOL147C, strain pex11, hits give low values 0.992 | S. cerevisiae deletion strains, locus YOR001W, strain rrp6, hits give low values 1.01 | S. cerevisiae deletion strains, locus YOR061W, strain CKA2, hits give low values 0.97 | S. cerevisiae deletion strains, locus YOR069W, strain VPS5, hits give low values 0.991 | S. cerevisiae deletion strains, locus YOR070C, strain gyp1, hits give low values 1.01 | S. cerevisiae deletion strains, locus YOR080W, strain dia2, hits give low values 1 | S. cerevisiae deletion strains, locus YOR083W, strain WHI5, hits give low values 1.03 | S. cerevisiae deletion strains, locus YOR106W, strain vam3, hits give low values 1.02 | S. cerevisiae deletion strains, locus YOR136W, strain idh2, hits give low values 0.967 | S. cerevisiae deletion strains, locus YOR144C, strain elg1, hits give low values 0.987 | S. cerevisiae deletion strains, locus YOR184W, strain ser1, hits give low values 0.979 | S. cerevisiae deletion strains, locus YOR231W, strain MKK1, hits give low values 0.981 | S. cerevisiae deletion strains, locus YOR265W, strain rbl2, hits give low values 1.01 | S. cerevisiae deletion strains, locus YOR270C, strain vph1, hits give low values 1.08 | S. cerevisiae deletion strains, locus YOR290C, strain snf2, hits give low values 1.01 | S. cerevisiae deletion strains, locus YOR316C, strain cot1, hits give low values 0.984 | S. cerevisiae deletion strains, locus YPL051W, strain arl3, hits give low values 0.984 | S. cerevisiae deletion strains, locus YPL055C, strain LGE1, hits give low values 0.959 | S. cerevisiae deletion strains, locus YPL078C, strain atp4, hits give low values 1.01 | S. cerevisiae deletion strains, locus YPL106C, strain sse1, hits give low values 1.01 | S. cerevisiae deletion strains, locus YPL240C, strain hsp82, hits give low values 1 | S. cerevisiae deletion strains, locus YPL241C, strain CIN2, hits give low values 0.99 | S. cerevisiae deletion strains, locus YPL256C, strain CLN2, hits give low values 0.985 | S. cerevisiae deletion strains, locus YPR119W, strain clb2, hits give low values 0.986 | S. cerevisiae deletion strains, locus YPR141C, strain kar3, hits give low values 0.971 | S. cerevisiae deletion strains, locus YPR163C, strain tif3, hits give low values 0.995 | S. cerevisiae deletion strains, locus YPR167C, strain met16, hits give low values 0.991 | S. cerevisiae deletion strains, strain wtn01, hits give low values 1.02 | S. cerevisiae strains, strain wild type, hits give low values 0.978
